PubChem BioAssay AID1508608 (The Scripps Research Institute Molecular Screening Center, 2020)
Hit rate of the full screen: of about 2,300 compounds, about 20 (0.9%) were called active. What follows is part of a selection rich in actives, with near analogues and random picks from the rest. Unmarked numbers belong to inactive results.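 How the source made its calls: active means mean activation across replicates above 26.72%, the hit cutoff set for this confirmation screen; inactive means the rest.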

biological target: G-protein coupled receptor 151 (Homo sapiens) (UniProt Q8TDV0); assay: GPR151 activators, triplicate retest, confirmation, cell-based, PathHunter beta-arrestin, luminescence, set 2 (AID 1508608); details: GPR151 PathHunter beta-arrestin cells, 90 min, at 11.2 µM, stronger effect = higher value, 100% = signal from added EA reagent;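 further: 0% = plate median of compound wells and 100% = EA reagent high control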
Sequence (Q8TDV0 whole entry, looked up): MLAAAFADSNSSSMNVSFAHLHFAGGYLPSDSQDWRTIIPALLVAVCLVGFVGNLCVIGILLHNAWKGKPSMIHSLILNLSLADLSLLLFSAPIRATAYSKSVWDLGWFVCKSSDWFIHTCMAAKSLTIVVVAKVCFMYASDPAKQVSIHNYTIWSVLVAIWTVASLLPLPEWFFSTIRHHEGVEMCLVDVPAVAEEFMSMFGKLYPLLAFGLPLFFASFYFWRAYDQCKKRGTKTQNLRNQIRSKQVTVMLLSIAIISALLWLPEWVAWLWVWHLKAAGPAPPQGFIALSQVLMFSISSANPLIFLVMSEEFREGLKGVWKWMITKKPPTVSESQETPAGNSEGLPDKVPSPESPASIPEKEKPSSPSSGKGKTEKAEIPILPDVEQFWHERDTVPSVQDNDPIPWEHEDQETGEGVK

SMILES	activation
CC(=O)Nc1ccc(NC(=O)c2sc3ccccc3c2Cl)cc1	1%
Nc1nc(NC(=O)c2ccccc2)nn1-c1ccccc1	-4.73%
CCOC(=O)CCN(Cc1ccccc1F)S(=O)(=O)c1ccc([N+](=O)[O-])cc1	-3.3%
CCCc1cc(=O)n2[nH]c(NCc3cccc(OC)c3)nc2n1	-0.18%
O=C(CCCn1c2ccccc2c(=O)c2ccccc21)Nc1cccc(Cl)c1	6.83%
COc1ccc(-c2nc(Nc3ccccc3F)c3ccccc3n2)cc1OC	8.64%
CC(C)CCN1C(=O)C(C)(C)COc2cc(NC(=O)c3ccc4c(c3)OCO4)ccc21	-3.7%
O=C(O)CNC(=O)/C=C/c1ccccc1Cl	-5.28%
CC(C(=O)O)n1ncn2cccc2c1=O (configuration not stated)	0.45%
Cc1sc2ncn(CC(=O)Nc3ccc(Oc4ccc(Cl)cc4)cc3)c(=O)c2c1C	2.02%
CCc1ccccc1NC(=S)N(CCc1ccc(OC)c(OC)c1)Cc1cccnc1	12%
Clc1nc(NCc2ccccc2)c2ncn(-c3ccccc3)c2n1	-0.22%
COCCCNC(=O)c1csc2c1CCCC2	-6.29%
CC1C(=O)Nc2ccc(S(=O)(=O)Nc3ccc(F)c(Cl)c3)cc2NC1=O (configuration not stated)	4.91%
N=C(N)SCc1csc2c1CCCC2	1.33%
Cc1cccc(C2c3[nH]c4ccccc4c3CCN2C(=O)CCN2CCCCO2)n1 (configuration not stated)	2.25%
COc1ccc(CCN2C(=O)c3cccnc3C2=O)cc1OC	2.67%
CC(C)c1ccc(/C=N\NC(=O)Cn2c(-c3nonc3N)nc3ccccc32)cc1	0.86%
COc1cc(Nc2ccnc(Nc3ccc(N4CCOCC4)cc3)n2)cc(OC)c1OC	4.44%
Cc1nn(-c2ccccc2)c(Cl)c1/C=N\O	1.25%
CC(=O)c1ccc(N2C(=O)c3ccc(Oc4ccc([N+](=O)[O-])cc4[N+](=O)[O-])cc3C2=O)cc1	-8.73%
Cc1cccc(N(CCCN2C(=O)c3cccc4cccc(c34)C2=O)C(=O)c2cccs2)c1	2.61%

SMILES	activation
CC(C)[C@@H]1NC(=O)[C@@H]2C[C@H](NCc3cn(C)nc3-c3ccccc3)CN2C1=O	-1.25%
c1ccc(Oc2nc(NC3CC3)c3ncn(-c4ccsc4)c3n2)cc1	38.7% (active)
Cn1c(=O)oc2cc(S(=O)(=O)N3CCCC(C(=O)N4CCOCC4)C3)ccc21 (configuration not stated)	11.4%
CCOc1ccc(-c2cc(C(=O)N/N=C/c3ccc(O)c(OCC)c3)[nH]n2)cc1	-0.84%
CCOC(=O)c1c(NC(=O)c2ccc(Cl)cc2Cl)sc(C(=O)Nc2ccccc2F)c1C	-10.1%
CC[n+]1c(/C=C2\Sc3ccc(C)cc3N2CCO)ccc2ccccc21	31.2% (active)
COC(=O)C1=C(C)NC(=O)NC1c1cc(OC)ccc1OC (configuration not stated)	0.35%
COc1ccc(/C=N/NC(=O)COc2c(OC)cc([N+](=O)[O-])cc2[N+](=O)[O-])c(O)c1	-9.14%
CCN(CC)CCNC1=CC(=O)OC12CCCCC2	-1.78%
COC(=O)C1(C(F)(F)F)N=C2C=C(C)C=CN2C(c2ccc(C)cc2)=N1 (configuration not stated)	3.12%
COc1ccc(S(=O)(=O)NC(N)=NCCc2ccccc2OC)cc1	0.59%
CCC(C)NC(=O)c1cc(=O)[nH]c2ccc(Br)cc12 (configuration not stated)	88.5% (active)
COC(=O)c1c(NC(=O)COc2cccc(C(F)(F)F)c2)sc2c1CCCC2	-0.94%
COc1ccccc1OCC(=O)n1nc(C)cc1C	-1.85%
Cc1cccc(NCC(=O)N/N=C/c2ccccc2O)c1	-1.08%
O=[N+]([O-])c1ccc2nc(SCc3ccc(I)cc3)sc2c1	3.08%
O=C(Nc1ncc(C(O)(C(F)(F)F)C(F)(F)F)s1)c1ccccc1Cl	-4.3%
CC1=C(C(=O)NCCN2Cc3ccccc3OC(c3ccccc3F)C2)OCCO1 (configuration not stated)	2.76%
CN1CCN(C(=O)c2cc3c(=O)[nH]c4ccccc4c3s2)CC1	-2.02%
CC(=O)N1CCc2cc(Br)cc(S(=O)(=O)Nc3ccc(C)cc3C)c21	-9.66%
CCN(CC)CCNC(=O)CNC(=O)c1nn(-c2ccc(OC)cc2OC)c(=O)c2ccccc12	-4.28%
COc1ccc(-n2nc3c(c2NC(=O)c2c(F)cccc2F)CS(=O)(=O)C3)cc1	-1.16%

SMILES	activation
O=C1OC(c2ccc(Br)cc2)=N/C1=C\c1ccc(Br)cc1	0.61%
CCC(C)NC(=O)c1cc2c(=O)oc3ccccc3c2s1 (configuration not stated)	1.06%
CCOC(=O)c1cnc2c(OC)cccc2c1NC1CCCCCC1	18.4%
O=C(NCC1CCC2(CCN(C(=O)Cc3cccc(F)c3)CC2)O1)c1ccccc1F (configuration not stated)	0.36%
Cc1ccc(-n2ncc3c(=O)n(CC(=O)Nc4cccc(Cl)c4)cnc32)cc1C	-0.5%
CCCn1c(=O)c2c(nc3n2CC(C)CN3c2cccc(Cl)c2)n(C)c1=O (configuration not stated)	3.55%
N/C(=N\OC(=O)CCCN1C(=O)c2ccccc2C1=O)c1ccccn1	10.3%
COC(=O)Cn1c(CN2CCOCC2)nc2c1c(=O)n(C)c(=O)n2C	-2.55%
Cc1ccc(-n2ncc3c(NCc4ccco4)ncnc32)c(C)c1	2.13%
COc1ccc(C)cc1NC(=O)c1sc2ncn(CC(=O)Nc3ccc(C)c(Cl)c3)c(=O)c2c1C	-0.16%
CCCc1c(C)nc2c(C(=O)NCc3ccc(F)cc3)c[nH]n2c1=O	4.27%
Clc1ccc(-n2ncc3c(NCc4ccco4)ncnc32)cc1	3.54%
CNS(=O)(=O)c1cc(-c2nnc(NCc3nc4ccccc4[nH]3)c3ccccc23)ccc1C	0.28%
Cc1ccc([N+](=O)[O-])cc1NC(=O)C1C2/C=C\CCCCC21 (configuration not stated)	0.67%
Cc1noc(C)c1S(=O)(=O)N1CCC(C(=O)N2CCCCC2C)CC1 (configuration not stated)	-1.12%
Cc1ccccc1OCC(=O)Nc1ccc(N2C(=O)c3ccc([N+](=O)[O-])cc3C2=O)cc1	6.85%
CCN(CC(=O)N1CCCCC1)S(=O)(=O)c1ccc(Cl)cc1	-5.3%
O=C1C2CCCN2C(c2ccco2)N1c1ccc(F)cc1 (configuration not stated)	2.43%
S=c1[nH]nc(OCc2ccc(Cl)cc2Cl)n1-c1ccccc1	-1.15%
O=C(O)c1c(CNCCCSC2CCCCC2)c2ccccc2n1Cc1ccccc1	3.46%
COc1cc(C2=N/C(=C\c3cccc(F)c3)C(=O)O2)cc(OC)c1OC	0.44%
O=C(Nc1nc(-c2ccc(I)cc2)cs1)c1ccc(Cl)s1	4.72%

SMILES	activation
O=C(Nc1nc2c(s1)-c1cccc3cccc-2c13)C1CC1	-2.94%
CCc1c(C)nc2c(C(=O)NCCc3ccccc3)c[nH]n2c1=O	1.59%
CC1CC(C)CN(C(=O)c2ccc(NCc3cccs3)c(S(=O)(=O)Nc3cc(F)ccc3F)c2)C1 (configuration not stated)	3.31%
CCC[n+]1c(/C=C2\Sc3ccccc3N2CC)ccc2ccccc21	15.4%
CCOc1ccc(/C=N/NC(=O)c2ccccc2OC(C)C)cc1O	-4.49%
Cc1ccc(NC(=O)c2ccccc2F)c(Br)c1	-2.79%
O=C(O)c1ccc(Sc2ccc(Br)cc2)c([N+](=O)[O-])c1	-1.52%
Cc1cc2c(cc1S(=O)(=O)N1CCN(C3CCCCC3)CC1)OCC(=O)N2	-3.55%
O=C(Nc1ccc(F)cc1)N1CCN(c2ccc3nnc(-c4ccc(F)cc4)n3n2)CC1	-0.4%
CCOC(=O)C1=NN=C2C(=O)N(c3ccccc3)C(=O)C12 (configuration not stated)	0.79%
Cc1ccc(S(=O)(=O)c2cc3cc([N+](=O)[O-])ccc3oc2=O)cc1C	-3.29%
Cn1nc2c(c1C(=O)NCC1CC(Cc3cccc(F)c3)=NO1)CCCC2 (configuration not stated)	-2%
COc1ccc(/C=C\C23N(Cc4ccccc4)C(=O)CN2c2ccccc2C3(C)C)cc1 (configuration not stated)	-0.33%
C=C(CC(NP(=O)(OCC)OCC)(C(=O)OC)C(F)(F)F)c1ccccc1 (configuration not stated)	1.36%
CCn1c(=S)sc2c(=O)[nH]c(C)nc21	-7.13%
O=S(=O)(c1ccc(-c2csc(=Nc3cccc(Cl)c3)n2CCCO)cc1)N1CCCCC1	14.5%
CC(C)C[C@@H]1NC(=O)[C@H]2CN(Cc3cn(C)nc3-c3ccccc3)CCN2C1=O	3.84%
FC(F)(F)c1nc(Nc2ccccc2Cl)sc1-c1ccccc1	4.88%
CC(C)CC(NC(=O)C(C)NC(=O)CNC(=O)C(NC=O)C(C)C)C(=O)NC(C)C(=O)NC(C(=O)NC(C(=O)NC(C(=O)NC(Cc1c[nH]c2ccccc12)C(=O)NC(CC(C)C)C(=O)NC(Cc1c[nH]c2ccccc12)C(=O)NC(CC(C)C)C(=O)NC(Cc1c[nH]c2ccccc12)C(=O)NC(CC(C)C)C(=O)NC(Cc1c[nH]c2ccccc12)C(=O)NCCO)C(C)C)C(C)C)C(C)C (configuration not stated)	101% (active)
COc1ccc(CCNC(=O)/C=C\C(=O)O)cc1OC	1.57%
CCCCOC(=O)N1CCOCCOCCN(C(=O)OCCCC)CCOCCOCC1	-4.43%
